A selection: hits, their analogues and other compounds. The true share with any hit is near 11%.
ALDH1A1 block: inhibitors of human aldehyde dehydrogenase 1A1; P00352; Potency, µM (doses to about 75.3 µM), inactives show at the highest dose activity, negative = inhibition, usual class: inhibitors; Purified ALDH1A1, NADH fluorescence, propionaldehyde substrate; 220,000 tested, 7.3% active;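 note: potency is the fitted concentration of half-maximal effect; plate controls were no enzyme wells and a reference inhibitor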
IMPase cell inh: cell-permeable inhibitors of inositol monophosphatase (IMPase) | CHO-M1 cells, IP1 accumulation, HTRF TR-FRET ratio | inhibition (IP1 accumulation), % at 46.1 µM | 120,000 tested, under 10 active; active = well fitted curve in the direction sought with a large enough effect in the signal ratio, not every such curve was filed as active; inconclusive = small, poorly fitted or top-dose-only effect, or a change in a side signal; inactive = no such curve, though single readings can be large or run the other way; the % refers to the signal ratio;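 note: cells stimulated with carbachol in lithium chloride buffer; plate controls were DMSO basal wells for no effect and reference inhibitor wells for full effect; higher means more IMPase inhibition seen as more IP1 and lower FRET ratio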
Target sequence (P97697 whole entry, looked up): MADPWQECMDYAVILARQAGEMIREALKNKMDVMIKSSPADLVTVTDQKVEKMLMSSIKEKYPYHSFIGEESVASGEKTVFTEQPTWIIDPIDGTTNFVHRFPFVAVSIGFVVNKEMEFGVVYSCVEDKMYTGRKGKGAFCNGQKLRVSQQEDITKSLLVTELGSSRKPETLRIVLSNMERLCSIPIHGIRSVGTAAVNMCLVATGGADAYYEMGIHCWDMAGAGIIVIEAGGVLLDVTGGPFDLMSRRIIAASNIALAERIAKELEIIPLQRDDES
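CHO-M1, 2000 cells/well, cultured 16–30 h; cpd up to 46 uM; carbachol (50 uM solution, stimulation buffer w/ 50 mM LiCl, pH 7.4), 30 min 37C; IP-One TR-FRET, 10 min RT; Ex 320/Em 665, 620; Hill-fit AC50.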
IMPase Li inh: membrane-permeable IMPase blocker, potentiated with lithium. CHO-M1 cells, IP1 TR-FRET (IP-One), carbachol + lithium. Potency, µM (top dose mostly 59.4 µM), without a hit: top-dose activity, negative = IMPase inhibition, usual class: inhibitors. 210,000 tested, 0.35% active. AID 1457; active = well fitted curve in the direction sought with a large enough effect; inconclusive = small, poorly fitted or top-dose-only effect, or another doubt; inactive = no such curve, though single readings can be large; an effect the other way counts as inactive or inconclusive;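 note: IP1 builds up when IMPase is blocked and the TR-FRET signal falls; potency is the fitted concentration of half-maximal effect; plate controls were basal vehicle for no effect and high inhibitor control for full effect; nearly all actives have a fitted effect of over 50% in size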
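Lithium-sensitised IP1 accumulation assay; M1-expressing CHO cells treated 30 min at 37C with compound. Competitive antibody detection by time-resolved FRET followed a 10 min room-temperature lysis step.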
PNC inhibitor: blocks assembly of the perinucleolar compartment; PC3M PTB-GFP, PNC prevalence imaging, 16 h; stronger effect = lower value; activity change (PNC), negative = inhibition, % at 10 µM; 140,000 tested, 3.1% active;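 active = readout at or below -70, meaning at least 70% loss of cells showing the perinucleolar compartment, a nuclear body marking cancer cells; inconclusive = readout between -30 and a set limit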;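 note: plate controls were DMSO wells for no effect and camptothecin positive control wells for full effect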
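PC3M cells stably expressing PTB-GFP, 750–1000 cells/well, treated 16 h at 37 °C with compound (23 nl of library stock), in duplicate. After paraformaldehyde fixation and Hoechst stain, imaged at 20x; PNC prevalence scored by image analysis.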
HPGD inh: HPGD (human) dehydrogenase inhibition | P15428 | purified HPGD, NADH fluorescence kinetic, PGE2 substrate | Potency, µM, for the others: at the highest dose activity change, negative = inhibition, actives largely listed as inhibitors | 150,000 tested, 4.3% active; note: potency is the fitted concentration of half-maximal effect
Target sequence (P15428 whole entry, looked up): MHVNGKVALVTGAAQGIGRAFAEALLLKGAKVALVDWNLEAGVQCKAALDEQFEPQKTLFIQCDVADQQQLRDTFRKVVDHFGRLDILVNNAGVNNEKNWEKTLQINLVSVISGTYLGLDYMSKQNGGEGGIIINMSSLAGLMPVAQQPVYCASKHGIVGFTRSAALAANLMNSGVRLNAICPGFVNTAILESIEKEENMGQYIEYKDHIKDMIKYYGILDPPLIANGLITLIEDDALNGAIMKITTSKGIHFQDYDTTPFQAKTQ
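20 nM HPGD preincubated 15 min at room temperature with compound in 50 mM Tris-HCl pH 8, 0.01% Tween 20. Started with 1 mM NAD+ and 30 uM prostaglandin E2; NADH fluorescence (360/450 nm) read 5 times over 30-s intervals, last minus first.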
NPSR antagonist: antagonists of human neuropeptide S receptor cAMP signaling. CHO-NPSR cells, cAMP TR-FRET, antagonist mode. 220,000 tested, 1% active. Q6W5P4. Potency, µM (titrated, usually from 38.3 µM), for the others: at the highest dose activity change, negative = inhibition, actives largely listed as inhibitors. AID 1461; active = well fitted curve in the direction sought with a large enough effect; inconclusive = small, poorly fitted or top-dose-only effect, or another doubt; inactive = no such curve, though single readings can be large; an effect the other way counts as inactive or inconclusive; note: potency is the fitted concentration of half-maximal effect; nearly all actives have a fitted effect of over 50% in size
The depositor's hits bear a star; ? = inconclusive; . = no result given; [ ] = another dose, or the depositor's remark. Unless noted, calls come from the whole dose curve; as a rule, active = well fitted inhibition curve with a large enough effect (not every such curve was filed as active); inconclusive = small, poorly fitted or top-dose-only effect, or another doubt; inactive = no such curve, though single readings can be large or run the other way. Unless noted, % is set by controls: 0 for no effect and ±100 for the full control effect.

SMILES	ALDH1A1 block	IMPase cell inh	IMPase Li inh	PNC inhibitor	HPGD inh	NPSR antagonist
Cc1ccccc1C(=O)O/N=C(\N)c1cccc([N+](=O)[O-])c1	?	4.2	19.2%[38.3 µM]	-3.6	2.82µM*	-15.5%[46.1 µM]
Cc1ccc(CNc2oc(C)nc2C#N)cc1	9.8%	2.6	.	-84.8*	.	-6.8%[46.1 µM]
O=C(O)CSc1c(-c2ccccc2)[nH]c2ccccc12	?	.	-2.0%	-84.7*	-15.9%	-18.1%
CCN(CC)S(=O)(=O)c1cccc(C(=O)N/N=C2\CC(=O)CC(C)(C)C2)c1	?	.	7.4%	.	.	9.8%
O=C(O)CC1(CC(=O)NCc2cc(F)cc3c2OCOC3)CCCCC1	10µM*	.	.	.	.	0.0%
CCN(CC)C1=N/C(=C\c2ccco2)C(=O)N1c1ccccc1	?	.	2.7%	28.2	-13.3%	-15.5%
Cc1ccc(NC(=O)CN(C)CC(=O)Nc2ccccc2-c2ccccc2)cc1	14.1µM*	.	8.8%	.	.	-31.0%
CSc1sc(C)cc1/C=N/O	-5.1%	.	-7.3%	39.1	15.8µM*	9.1%
CCOC(=O)c1c(NC(=O)/C=C/C(=O)O)sc(C)c1-c1ccc(Cl)cc1	20µM*	.	18.4%	.	.	-52.5%
CC1CCCCC1NC(=O)CSCC(=O)O (stereo not drawn)	-9.8%	.	4.7%	16.6	-4.5%	15.2%
CCn1c(SCC(=O)Nc2ccc3c(c2)OCO3)nc2c1c(=O)n(C)c(=O)n2C	17.1%	1.4	29.8%[38.3 µM]	?	-3.1%	-13.3%[46.1 µM]
Cc1ccc(/C=N/c2sc3c(c2C#N)CCC3)s1	25.1µM*	-9.7	3.4%	-8.6	-21.6%	-8.5%[46.1 µM]
COc1ccc(C(c2sc3nc(C)nn3c2O)N2CC(C)OC(C)C2)cc1OC (stereo not drawn)	-1.3%	-7.4	3.1%	?	-13.3%	-5.1%[46.1 µM]
N=c1n(CC(=O)c2ccc([N+](=O)[O-])cc2)c2ccccc2n1Cc1ccccc1Cl	-11.4%	.	1.0%	-87.8*	-6.2%	-47.9%
Cc1ccc(-c2cc(-c3ccccc3Cl)c(C#N)c(N)n2)o1	?	4.9	15.3%[38.3 µM]	?	?	-23.0%[46.1 µM]
COC(=O)Cc1c[nH]c2cccc(OCC(O)CN(Cc3ccc([N+](=O)[O-])cc3)C(C)(C)C)c12 (stereo not drawn)	25.1µM*	9.1	16.2%[38.3 µM]	?	-20.6%	?
O=C(N/N=C\c1cc(Br)cs1)C1COc2ccccc2O1 (stereo not drawn)	20µM*	3.9	-13.7%[38.3 µM]	-27.5	-8.3%	?
COc1ccc(C2C(C#N)=C(N)Oc3c2c(C)nn3-c2ccccc2)cc1Cn1nc(C)c([N+](=O)[O-])c1C (stereo not drawn)	5.01µM*	6.3	11.8%[38.3 µM]	1.3	?	?
O=C(c1ccc(Cl)s1)N1CCN(c2ncccn2)CC1	.	.	.	.	.	-1.8%
C=CCOc1c(Br)cc(CNc2nccs2)cc1OC	?	-18.6[0.0738 µM]	-0.2%	-26.4	-7.1%	9.3%[46.1 µM]
CCOc1ccc(C(=O)c2cnc3ccccc3c2N2CCN(CC)CC2)cc1	8.91µM*	.	7.0%	.	.	-24.4%
CCCCN(CCCC)C(=O)/C=C/c1cccc([N+](=O)[O-])c1	4.47µM*	11.0	12.9%	17.8	-17.3%	?
O=C(Nc1ccccc1NC(=O)c1csnn1)c1csnn1	?	.	-1.3%	.	.	-12.9%
CCOC(=O)c1cnc(-n2nc(C)cc2C)nc1NC1CCCC1	.	.	.	.	.	1.26µM*
CCN(CC)S(=O)(=O)c1ccc(N2CCOCC2)c(NS(=O)(=O)c2ccc(OC)cc2)c1	.	.	.	.	.	4.9%
SMILES	ALDH1A1 block	IMPase cell inh	IMPase Li inh	PNC inhibitor	HPGD inh	NPSR antagonist
C/C=C/C=C/C(=O)[C@@H]1[C@@H]([C@]2(C)OC(=O)C(C)=C2O)[C@H]2/C(=C(O)/C=C/C=C/C)C(=O)[C@]1(C)C(=O)C2(C)O (stereo partly drawn)	.	.	.	.	.	-22.8%
O=C1C2C3C=CC(C4CC34)C2C(=O)N1/N=C/c1ccc(-c2ccc([N+](=O)[O-])cc2)o1 (stereo not drawn)	-1.6%	.	14.3%	.	.	-18.9%
CC(C)c1cc(N2CCC(=O)NC2=O)cc(C(=O)O)c1O	?	.	-7.7%	-113.8*	?	10.4%
CCOC(=O)c1cnc(-n2nc(C)cc2C)nc1NCc1ccc2c(c1)OCO2	-8.7%	9.3	34.8%[38.3 µM]	?	-11.2%	?
N#CCCN(C(=O)CN1C(=O)NC2(CCCC2)C1=O)c1ccccc1F	7.94µM*	-8.5	17.1%[38.3 µM]	36.9	-9.7%	-3.8%[46.1 µM]
CCCCOc1ccc(C(=O)Nc2ccc(-c3cc4ccccc4oc3=O)cc2)cc1	.	-3.5	.	.	.	.
Cc1cc(-c2nc3cccnc3s2)ccc1NS(=O)(=O)c1ccc2c(c1)OCCO2	?	1.7	7.5%[38.3 µM]	10.5	?	-10.7%[46.1 µM]
Cc1cc(C(=O)N/N=C2\CC(=O)CC(C)(C)C2)n[nH]1	13.3%	-0.8	-4.6%[38.3 µM]	37.3	-12.5%	-10.3%[46.1 µM]
COc1ccc(-c2csc(NC(=O)Cc3cccc4ccccc34)c2C(=O)O)cc1	-3.2%	.	18.7%	.	.	-28.7%
COc1ccc(-n2c(-c3ccccc3)cc3c2CCCC3=O)cc1	15.8µM*	12.8	-16.1%[38.3 µM]	-1.8	?	?
CC1=NN(C(N)=S)C(=O)C1N=Nc1ccccc1 (stereo not drawn)	22.4µM*	.	5.5%	.	.	-24.3%
Cc1ccc(C(=O)N2CCN(c3cc(=O)[nH]nc3-c3ccccc3)CC2)cc1	15.8µM*	-6.6	-5.7%[38.3 µM]	41.3	0.4%	-4.9%[46.1 µM]
Cn1c(=O)n(C)c2cc(/C=C3/NC(=O)N(Cc4ccccc4)C3=O)ccc21	?	-3.2	4.0%[38.3 µM]	-7.9	-14.2%	-14.1%[46.1 µM]
COc1cccc(NC(=O)N2CCCC(C(=O)NCc3ccc(F)cc3)C2)c1 (stereo not drawn)	?	1.5	6.6%	33.9	-23.9%	4.4%[46.1 µM]
O=C(C1c2ccccc2Oc2ccccc21)N1CCN(c2ccc(Cl)cc2)CC1	-0.7%	6.9	47.2%[38.3 µM]	-88.6*	-13.7%	?
N#C/C(=C/c1ccc(-c2ccccc2[N+](=O)[O-])o1)C(N)=O	19.5%	.	1.0%	.	.	-10.4%
O=C(CCSCCC(=O)NCc1ccco1)NCc1ccco1	17.8µM*	1.9	-4.9%	26.8	15.8µM*	-0.2%[46.1 µM]
CCCCn1c(SCC(=O)Nc2ccc(OC)cc2)nc2ccc(N3CCOCC3)cc2c1=O	?	7.4	10.2%[38.3 µM]	?	?	-18.8%[46.1 µM]
Cc1ccc(NC(=O)CN2C(=O)/C(=C3\SC(=S)N(C4CCS(=O)(=O)C4)C3=O)c3ccccc32)cc1 (stereo not drawn)	1.41µM*	-8.4	0.6%	44.7	-7.0%	14.1%
CN(C(=O)CSc1nc2cc(C(=O)O)ccc2c(=O)n1Cc1ccccc1)C1CCS(=O)(=O)C1 (stereo not drawn)	-1.6%	.	2.0%	.	.	8.6%
c1ccc(-c2nnc3sc(CN4CCc5ccccc54)cn23)cc1	?	7.2	5.9%	142.5	11.2µM*	-18.7%[46.1 µM]
CCN(CC)CCN1C(=O)C(O)=C(C(=O)c2cccs2)C1c1ccccn1 (stereo not drawn)	17.8µM*	8.2	-10.0%[38.3 µM]	16.0	-24.0%	-1.1%[46.1 µM]
Cc1ccc(/C=N/n2c(-c3cccc(Cl)c3)n[nH]c2=S)o1	.	.	.	.	.	4.8%

Screens: PubChem BioAssay, National Center for Advancing Translational Sciences (NCATS)
